Our source for the outcome and AC50 values is PubChem BioAssay (EPA / NIEHS).

As a reminder, the AC50 is the concentration giving half of the maximal activity seen.

The target in test [1] is Cellular tumor antigen p53 (Homo sapiens) (UniProt P04637). Description: TOX21_p53_BLA_p2_ratio: Tox21 HCT-116 p53 Agonism Beta-lactamase Assay, Ratio, Phase 2 (AID 2283592). In outline: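 DMSO-normalized, positive-direction endpoint derived from the 460 nm/530 nm FRET ratio in HCT116 p53 beta-lactamase reporter cells exposed 16 h at 37C and loaded with CCF4-AM for 2 h.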

Test [2] in a line: TOX21_p53_BLA_p5_viability: Viability Assessment in the Tox21 HCT-116 p53 Agonism Beta-lactamase Assay, Phase 5 (AID 2283600). In outline: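 Here cell health was gauged by ATP levels in wells holding 4000 cells, each treated 16 h with DMSO-delivered compounds at 217-fold dilution; reduced luminescence marked toxicity.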
Test [3] concerns the target Cellular tumor antigen p53 (Homo sapiens) (UniProt P04637). Description: TOX21_p53_BLA_p5_ratio: Tox21 HCT-116 p53 Agonism Beta-lactamase Assay, Ratio, Phase 5 (AID 2283599). The method, boiled down:
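HCT-116 cells carrying a p53-inducible beta-lactamase reporter were seeded at 4000 cells/well and dosed after 5 h with compound in DMSO (217-fold dilution). After 16 h at 37C, CCF4-AM substrate was added for 2 h, and the 460/530 nm emission ratio was scored as gain-of-signal versus DMSO.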

Test [4] can be described thus: ACEA_ER_AUC_viability: ACEA Biosciences xCELLigence Real-Time Cell Analysis on Estrogen Receptor Agonism for Viability (AID 2283782).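 Also: hit means loss of impedance signal meaning reduced cell growth or viability.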 In outline: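 Continuous-exposure impedance cell analysis uses T-47D cells in charcoal-stripped serum, eight 1:4 dilutions topping at 100 uM final, biological duplicate. Area under the growth curve at 80 h is fitted against DMSO baseline.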

Test [5] deals with Cellular tumor antigen p53 (Homo sapiens) (UniProt P04637). As to the kind of experiment: TOX21_p53_BLA_p4_ratio: Tox21 HCT-116 p53 Agonism Beta-lactamase Assay, Ratio, Phase 4 (AID 2283601). The method, boiled down: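 HCT116 cells carrying an inducible beta-lactamase reporter were plated at 4000 cells/well, rested 5 h, then exposed to compounds in DMSO (217-fold dilution) for 16 h at 37C. CCF4-AM substrate was loaded 2 h at room temperature; 460/530 nm emission ratio scored gain-of-signal versus DMSO.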

Test [6] is described as follows: TOX21_p53_BLA_p4_viability: Viability Assessment in the Tox21 HCT-116 p53 Agonism Beta-lactamase Assay, Phase 4 (AID 2283597).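 Also: hits lower the luminescence signal meaning cytotoxicity.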 The method, boiled down: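 In this multiplexed secondary endpoint, HCT116 cells (4000 per well, compound at 5 h, 16 h treatment) received CellTiter-Glo after the beta-lactamase read. Luminescence after 30 min RT reflects ATP, and falling signal marks cytotoxicity.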

A short description of test [7]: CCTE_Harrill_HTTr_Viability_MCF7: CCTE's 6-hour Cell Viability Assessment for the High-Throughput Transcriptomics (HTTr) Platform, in MCF-7 cells cultured in DMEM + 10% fetal bovine serum, Harrill Lab (AID 2284010; active = hit-call score of the fitted dose curve at least 0.9, where 1 is the maximum; inactive = score below 0.9). In outline: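 Eight-point concentration series, six-hour exposure. Propidium iodide exclusion imaged to assess membrane integrity as a cytotoxicity readout; bidirectional fitting was done with DMSO as negative control and activity baseline.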

For test [8], the target named is Cellular tumor antigen p53 (Homo sapiens) (UniProt P04637). Description: TOX21_p53_BLA_p3_ratio: Tox21 HCT-116 p53 Agonism Beta-lactamase Assay, Ratio, Phase 3 (AID 2283596). In outline:
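Cells were seeded at 4000/well, rested 5 h at 37C, then dosed with DMSO compound solutions (217-fold dilution) for 16 h. CCF4-AM substrate was loaded for 2 h at room temperature, and the 460/530 nm emission ratio was fitted for gain of signal versus DMSO.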

A short description of test [9]: CCTE_Harrill_HTTr_CellCount_MCF7: CCTE's Cell Proliferation Assessment for the High-Throughput Transcriptomics (HTTr) Platform, Harrill Lab (AID 2284012).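 Also: intended direction is loss of nuclei count meaning fewer cells.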 The method, boiled down: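 For this full-screen endpoint, MCF-7 cultures received eight compound dilutions for six hours. Well nuclei counts from Hoechst imaging were analyzed relative to DMSO.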
The target of test [10] is PGR (gene 5241) (UniProt P06401). Description: TOX21_PR_BLA_Followup_Antagonist_ratio: Tox21 HEK293 Progesterone Receptor (PR) Antagonism Beta-lactamase Follow-Up Assay, Ratio (AID 2283934).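 Also: PR-UAS-bla HEK293T cells stimulated with 1 nM R5020 agonist for 16 hr.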 The method, boiled down:
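Measured in PR-UAS-bla HEK293T cells co-treated with compound and 1 nM promegestone for 16 hr; beta-lactamase ratio read after 2 h FRET substrate loading, with parallel CellTiter-Glo cytotoxicity.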

The nature of test [11]: TOX21_PR_BLA_Followup_Agonist_viability: Viability Assessment in the Tox21 HEK293 Progesterone Receptor (PR) Agonism Beta-lactamase Follow-Up Assay (AID 2283935).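 Also: signal loss means lower viability so actives are cytotoxic.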 The method, boiled down:
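Viability is read as CellTiter-Glo luminescence, where loss of signal indicates cytotoxicity. The cells are PR-UAS-bla HEK293T given compounds for 16 hr at 37C and 5% CO2, in the same wells used for the bla readout.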

A short description of test [12]: TOX21_PR_BLA_Followup_Antagonist_viability: Viability Assessment in the Tox21 HEK293 Progesterone Receptor (PR) Antagonism Beta-lactamase Follow-Up Assay (AID 2283936).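 Also: cells exposed to compound with R5020 agonist for 16 h; hits lower the luminescence signal meaning cytotoxicity.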 In outline: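 PR-UAS-bla HEK293T cells in medium with 2% charcoal-stripped FBS were treated with compounds plus R5020 for 16 hr at 37C. After the beta-lactamase read, CellTiter-Glo was added to the same wells and luminescence read after 30 min at room temperature.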

In test [13] the target is PGR (gene 5241) (UniProt P06401). Description: TOX21_PR_LUC_Followup_Antagonist: Tox21 HEK293 Progesterone Receptor (PR) Antagonism Luciferase Follow-Up Assay (AID 2283938).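 Also: curve fitted upward as signal gain over DMSO baseline despite antagonist label.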 The method, boiled down:
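Luciferase reporter in HEK293-PR-A-luc cells: 16 h compound treatment at 37C, ONE-Glo luminescence detection, DMSO as negative control and baseline.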

Test [14] is described as follows: TOX21_PR_LUC_Followup_Antagonist_viability: Viability Assessment in the Tox21 HEK293 Progesterone Receptor (PR) Antagonism Luciferase Follow-Up Assay (AID 2283940). In outline: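 Loss of CellTiter-Glo ATP signal indicates cytotoxicity in HEK293-PR-A-luc cells grown in 10% charcoal-stripped FBS medium, seeded 3,000 per well and incubated 16 h with compound at 37C.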

Test [15] in a line: TOX21_PR_LUC_Followup_Agonist_viability: Viability Assessment in the Tox21 HEK293 Progesterone Receptor (PR) Agonism Luciferase Follow-Up Assay (AID 2283941).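 Also: loss of signal means cytotoxicity so actives lower viability.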 In outline: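 Seeding: HEK293-PR-A-luc, 3,000 cells/well, 5 h at 37C. Treatment: compound in DMSO, 16 h, 37C. Read: CellTiter-Glo ATP luminescence, signal loss taken as lower viability.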
Test [16] is described as follows: TOX21_p53_BLA_p3_viability: Viability Assessment in the Tox21 HCT-116 p53 Agonism Beta-lactamase Assay, Phase 3 (AID 2283593).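 Also: cells exposed to compound for 16 h before reading.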 In outline: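 HCT-116 cells (4000/well) rested 5 h at 37C, then got DMSO compounds by pin tool (217-fold dilution) for 16 h at 37C, 5% CO2. After the bla read, CellTiter-Glo was added and luminescence read at 30 min, room temperature.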

Test [17] can be described thus: CCTE_Harrill_HTTr_Apoptosis_MCF7: CCTE's 6-hour Apoptosis Assessment for the High-Throughput Transcriptomics (HTTr) Platform, in MCF-7 cells cultured in DMEM + 10% fetal bovine serum, Harrill Lab (AID 2284011; active = hit-call score of the fitted dose curve at least 0.9, where 1 is the maximum; inactive = score below 0.9). The method, boiled down:
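Apoptosis in MCF-7 cells grown in DMEM with 10% fetal bovine serum was scored after a six hour exposure by high content imaging of caspase-3/7 activation (CellEvent Caspase 3/7 Green), with DMSO serving as negative control and baseline.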

Structures are written as SMILES. Inconclusive results are not listed. Activity calls are given as the source filed them. The calls were made as follows, unless noted: active = hit-call score of the fitted dose curve at least 0.9, where 1 is the maximum; inconclusive = response in the unintended direction; inactive = score below 0.9.

Sequence of Cellular tumor antigen p53 (Homo sapiens) (P04637 whole entry, looked up): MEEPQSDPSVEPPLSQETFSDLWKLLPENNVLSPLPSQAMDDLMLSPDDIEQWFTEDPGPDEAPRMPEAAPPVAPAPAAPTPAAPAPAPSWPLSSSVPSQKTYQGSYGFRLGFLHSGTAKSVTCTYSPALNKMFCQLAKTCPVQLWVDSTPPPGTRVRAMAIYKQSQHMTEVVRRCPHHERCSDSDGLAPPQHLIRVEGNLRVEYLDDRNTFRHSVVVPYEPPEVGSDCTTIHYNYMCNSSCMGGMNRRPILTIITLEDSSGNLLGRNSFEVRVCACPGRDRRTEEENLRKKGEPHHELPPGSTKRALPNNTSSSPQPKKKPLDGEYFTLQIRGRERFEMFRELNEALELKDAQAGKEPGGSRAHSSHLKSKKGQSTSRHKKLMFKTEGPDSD
Sequence of PGR (gene 5241) (P06401 whole entry, looked up): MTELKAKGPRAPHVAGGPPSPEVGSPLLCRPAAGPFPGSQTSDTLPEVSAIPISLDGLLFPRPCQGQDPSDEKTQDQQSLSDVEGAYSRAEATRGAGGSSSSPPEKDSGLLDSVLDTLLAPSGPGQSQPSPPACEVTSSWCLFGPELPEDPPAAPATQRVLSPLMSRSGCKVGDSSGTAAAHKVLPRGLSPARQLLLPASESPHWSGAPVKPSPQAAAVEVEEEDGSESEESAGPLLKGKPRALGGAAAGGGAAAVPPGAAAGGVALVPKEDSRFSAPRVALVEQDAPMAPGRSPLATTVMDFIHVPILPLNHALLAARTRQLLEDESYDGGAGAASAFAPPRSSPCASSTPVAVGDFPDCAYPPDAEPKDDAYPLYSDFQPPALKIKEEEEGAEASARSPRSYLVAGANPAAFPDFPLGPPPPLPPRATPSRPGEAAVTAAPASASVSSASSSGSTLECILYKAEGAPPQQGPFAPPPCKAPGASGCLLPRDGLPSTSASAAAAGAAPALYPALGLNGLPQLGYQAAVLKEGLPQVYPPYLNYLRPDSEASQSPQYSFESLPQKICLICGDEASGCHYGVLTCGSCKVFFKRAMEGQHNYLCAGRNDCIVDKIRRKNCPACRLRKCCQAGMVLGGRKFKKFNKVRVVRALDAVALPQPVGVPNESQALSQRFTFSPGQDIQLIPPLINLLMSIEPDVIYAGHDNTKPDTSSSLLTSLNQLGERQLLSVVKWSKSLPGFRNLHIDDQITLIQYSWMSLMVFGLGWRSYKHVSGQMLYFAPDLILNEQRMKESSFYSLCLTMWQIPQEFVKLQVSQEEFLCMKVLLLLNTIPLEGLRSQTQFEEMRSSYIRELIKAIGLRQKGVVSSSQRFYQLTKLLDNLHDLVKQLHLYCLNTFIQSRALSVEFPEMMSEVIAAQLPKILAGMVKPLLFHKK

Consider `FC(Cl)(Cl)Cl`, for which the outcome in test [1] and in [2] was inactive.
Turning to `COC(=O)C1(O)c2ccccc2-c2ccccc21`, the result in [1], in test [3] and in test [4] was inactive.
Turning to `CN(C)CCc1c[nH]c2ccc(O)cc12`, the outcome in test [1] and in [3] was inactive.
As to `O=S(=O)(Cl)Cl`, the result in test [1], in test [3] and in [2] was inactive.
For the compound `Cc1ccc(N)cc1C`, the result in [1], in test [3] and in test [5] was inactive.
Consider `C=CCN1C[C@H](C)N([C@H](c2ccc(C(=O)N(CC)CC)cc2)c2cccc(OC)c2)C[C@H]1C`, for which the outcome in test [1], in [6], in test [3] and in [5] was inactive.
In the case of `OC(Cn1cncn1)(c1ccc(F)cc1)c1ccccc1F` (centres undefined), the outcome in test [1], in test [6], in test [3] and in test [7] was inactive.
As to `COc1ccccc1N1CCNCC1`, the outcome in test [1], in test [3] and in test [5] was inactive.
As for `ClCC(Cl)(Cl)Cl`, the result in test [1], in [3] and in test [2] was inactive.
As for `O=C1CC[C@@]2(O)[C@H]3Cc4ccc(O)c5c4[C@@]2(CCN3CC2CC2)[C@H]1O5`, the outcome in [1] and in test [5] was inactive.
As for `COc1cccc([C@@]2(O)CCCC[C@@H]2CN(C)C)c1`, the result in test [1], in test [8], in test [5], in test [7] and in test [9] was inactive.
As for `ClP(Cl)(Cl)(Cl)Cl`, the result in test [1], in test [8] and in test [5] was inactive.
As for `CN1C(=O)CC(=O)N(c2ccccc2)c2cc(Cl)ccc21`, the outcome in test [1], in test [6], in test [3], in test [2] and in test [5] was inactive.
`Cl/C=C\Cl`: in test [1], the outcome was inactive.
As for `CCS(=O)(=O)CCSP(=O)(OC)OC`, the outcome in test [1] was inactive.
Turning to `C[C@]12CC[C@H]3[C@@H](CCC4=CC(=O)CC[C@@H]43)[C@@H]1CC[C@@H]2OC(=O)CCc1ccccc1`, the outcome (in the test with PGR (gene 5241) [10]; in [11]; in [12]; with PGR (gene 5241) [13]; in test [14]; in test [15]) was inactive.
With `CCC1COC(Cn2cncn2)(c2ccc(Cl)cc2Cl)O1` (centres undefined), the half-maximal activity concentration (AC50) with PGR (gene 5241) [10] is 60.3 µM (active); in the test with PGR (gene 5241) [13], 36.3 µM (active). In addition, the compound was classed as inactive in test [11], in test [12] and in [14].
On to `C[C@@H]1[C@H]2Cc3ccc(O)cc3[C@]1(C)CCN2C`, for which the result in test [6] and in test [2] was inactive.
For `CCCCCBr`, the compound was called inactive in [6] and in test [3].
On to `O=NN(CCO)CCO`, for which the outcome in [8], in test [6] and in test [5] was inactive.
As for `O=P(Cl)(Cl)Cl`, the result in test [3], in test [2] and in [5] was inactive.
For `CCNCC(O)c1cccc(O)c1` (centres undefined), the outcome in [8], in test [3], in test [2] and in [5] was inactive.
On to `COc1ccc2c3c1O[C@H]1[C@H](O)CC[C@H]4[C@@H](C2)N(C)CC[C@@]341`, for which the outcome in test [8], in test [6] and in test [5] was inactive.
With `Cc1cc(OC(=O)N(C)C)nn1C(=O)N(C)C`, the compound was called inactive in [6], in [3], in test [2] and in test [5].
`Cc1ccccc1-n1c(CF)nc2ccc(N)cc2c1=O`: the result in test [16], in test [3] and in test [2] was inactive.
Take `CN[C@@H](C)[C@H](O)c1ccccc1`: the result in [8], in test [3], in [2] and in test [5] was inactive.
As to `CCC(C)Br` (centres undefined), the result in test [8], in test [6], in test [3], in test [2] and in test [5] was inactive.
For `C[C@H](N)[C@H](O)c1ccc(O)c(O)c1`, the outcome in test [8], in test [3], in test [2] and in test [5] was inactive.
As for `CCc1cc(OC)c(C[C@H](C)N)cc1OC`, the result in [6], in [3], in test [2] and in test [5] was inactive.
Take `CC(C)c1c(CN(C)C(C)Cc2ccccc2)n(C)n(-c2ccccc2)c1=O` (centres undefined): the result in test [16] and in [5] was inactive.
For the compound `CC(C)NC(C)Cc1ccc(I)cc1` (centres undefined), the outcome in test [6], in test [3], in test [2] and in [5] was inactive.
As to `CCOC(=O)c1cncn1C(C)c1ccccc1` (centres undefined), in [8], the result was inactive.
As to `CCCCCC[N+](=O)[O-]`, the compound was called inactive in test [16] and in test [2].
As to `Clc1ccc(C(Cl)(Cl)Cl)c(Cl)c1`, the result in [16] and in test [5] was inactive.
In the case of `CCCC(C)(COC(N)=O)COC(=O)NC1CC1` (centres undefined), the result in test [8], in test [3], in test [2] and in test [5] was inactive.
For the compound `O=C=NC1CCCCC1`, the outcome in test [6], in [3] and in test [2] was inactive.
For the compound `CCOP(=S)(OCC)SCCl`, the outcome in test [8], in [6], in test [2] and in test [5] was inactive.
Take `NCCc1ccc(O)cc1`: the outcome in [8] and in test [3] was inactive.
With `COc1ccc2c3c1O[C@H]1[C@@H](O)C=C[C@H]4[C@@H](C2)N(C)CC[C@@]341`, the compound was classed as inactive in test [6], in test [7], in test [17] and in [9].
For `CC1CCCC1`, the outcome in [8], in [3] and in test [5] was inactive.
For `CCN(CC)CCN1C(=O)CN=C(c2ccccc2F)c2cc(Cl)ccc21`, the outcome in test [6] and in test [2] was inactive.
